“And” between values parts separate entries of the source, which are not always exact repeats. Equal entries are not always repeated. Results filed as inconclusive are left out. The source made the active and inactive calls.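 How the source made its calls, unless noted: active means normalized viability below 100% at a tested concentration; inactive means the rest.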
Key:
[1] = system: Aerobactin synthetase IucA (Klebsiella pneumoniae); assay: inhibition of K. pneumoniae IucA enzyme – biochemical, Tocris library, absorbance (AID 1345561; call rule not given here;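 further: 100% = enzyme without compound and 0% = no enzyme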); settings: purified IucA enzyme assay, absorbance (OD) read-out; stronger effect = lower value;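 tested at 8 µM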
[2] = viability loss in pontine glioma line – cell-based, SU-DIPG-XVII, MIPE5.0, CellTiter-Glo, qHTS, dose response (AID 1347060; cut-off not given, nearly all actives have AC50 up to about 26 µM); settings: CellTiter-Glo ATP luminescence
[3] = viability loss in pontine glioma line – cell-based, JHH-DIPG-1, MIPE4.0, CellTiter-Glo, qHTS, dose response (AID 1347062; cut-off not given, nearly all actives have AC50 up to about 27 µM); settings: JHH-DIPG-1 viability, CellTiter-Glo ATP luminescence
[4] = viability loss in pontine glioma line – cell-based, SU-DIPG-IV, MIPE4.0, CellTiter-Glo, qHTS, dose response (AID 1347063; cut-off not given, nearly all actives have AC50 up to about 30 µM;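 further: compound exposure lasted 48 hours before the viability readout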); settings: CellTiter-Glo ATP luminescence
[5] = viability loss in pontine glioma line – cell-based, SU-DIPG-XIII, MIPE5.0, CellTiter-Glo, qHTS, dose response (AID 1347064; cut-off not given, nearly all actives have AC50 up to about 23 µM); settings: CellTiter-Glo ATP luminescence
[6] = viability loss in pontine glioma line – cell-based, SU-DIPG-XXV, MIPE5.0, CellTiter-Glo, qHTS, dose response (AID 1347065; cut-off not given, nearly all actives have AC50 up to about 26 µM;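 further: cells exposed to compound for 48 hours before ATP readout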); settings: CellTiter-Glo ATP luminescence
[7] = JHH-DIPG-1 glioma cell viability, MIPE5.0 library, CellTiter-Glo luminescence, qHTS (AID 1347067; cut-off not given, nearly all actives have AC50 up to about 26 µM;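 further: cells exposed to compound for 48 hours before readout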); settings: JHH-DIPG-1 glioma viability, CellTiter-Glo ATP luminescence
[8] = viability loss with induced miR-34 in A549 – imaging, A549 dox-inducible miR-34, nuclei and caspase counts, primary screen (AID 1347080;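 active means compounds whose cell count with miR-34 switched on is under 0.7 times the count with it off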); settings: A549 miR-34 inducible, Hoechst nuclei count, 48 h
[9] = compounds altering HSF1 focus formation in cells – imaging, Selleck Cancer Library (AID 1347162; in the data active means plate-normalised HSF1 focus index below about 0.46); settings: human cells, HSF1 nuclear foci imaging, at 10 µM; SSMD: measured here: HSF1 foci SSMD mean; cell count: measured here: cell number; plate-normalised HSF1 focus index: stronger effect = lower value
[10] = MELAS cybrid and Rieske KO viability enhancers – cell-based, MELAS cybrids, Rieske KO mouse fibroblasts, CellTiter-Glo, primary screen (AID 1508586;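 active means mean z-score across replicates of 1.96 or higher in either the MELAS or the Rieske mutant cell line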;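 further: z relative to plate mean and SD of compound and empty wells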); settings: low glucose
[11] = drug combination growth inhibition, ovarian cancer – cell-based, oncology-focused library, rucaparib conditional, profiling panel (AID 1508598); settings: patient-derived ovarian cancer cells, CellTiter-Glo viability, 144 h, stronger effect = lower value
[12] = galactose survival enhancers in mitochondrial complex I cybrids – cell-based, galactose medium, ATP luminescence, primary screen (AID 1645843;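 active means z-score of at least 1.8 in each of two replicates, scored against plate mean and spread of sample wells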;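 further: positive z means more ATP and so rescue of galactose-driven cybrid death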); settings: complex I mutant cybrid cells, 72 h, stronger effect = higher value
[13] = P. berghei load reduction in hepatocytes – cell-based, HepG2, luciferase luminescence, HepG2 viability, primary screen (AID 624349; in the data active means parasite load remaining mostly below about 12%, no sharp cut-off; inactive means mostly above about 10%;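 further: 100% = mean of DMSO negative control wells on the same plate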); settings: P. berghei liver stage in HepG2, luciferase luminescence, concentration not given here; parasite load remaining: stronger effect = lower value; viability: measured here: HepG2 viability without parasites
[14] = viability loss in pontine glioma line – cell-based, SU-DIPG-XIII, MIPE4.0, CellTiter-Glo, qHTS, dose response (AID 1347061; cut-off not given, nearly all actives have AC50 up to about 37 µM;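 further: cells exposed to compound for 48 hours before readout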); settings: CellTiter-Glo ATP luminescence
[15] = growth inhibition of DIPG cells – cell-based, MIPE4.0 library, CellTiter-Glo luminescence, qHTS (AID 1347066; cut-off not given, nearly all actives have AC50 up to about 30 µM;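 further: cells exposed to compound for 48 hours before readout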); settings: SU-DIPG-VI viability, CellTiter-Glo ATP luminescence
[16] = growth inhibition of DIPG cells – cell-based, MIPE5.0 library, qHTS (AID 1347068; cut-off not given, nearly all actives have IC50 up to about 30 µM); settings: SU-DIPG-XXV viability
[17] = stronger effect = lower value, cell number ratio, induced over uninduced
[18] = measured here: relative caspase fold change +Dox/-Dox
[19] = measured here: total cells with miR-34 induction, stronger effect = lower value
[20] = measured here: total cells without miR-34 induction
[21] = MELAS cybrid survival, CellTiter-Glo 48 h, stronger effect = higher value
[22] = Rieske KO mouse fibroblast survival, CellTiter-Glo 72 h

O=C(O)c1ccc(-c2c[nH]c3ncc(-c4ccccc4)cc23)cc1C1CCCC1
-2.05: z-score [10, 22]
active: AC50 [4] 372 nM | viability ([11]; at 0.000305 µM, OCI-P5x cells, with rucaparib 20 µM, 100% = cells with rucaparib alone) 85.9% | viability ([11]; at 0.000305 µM, OCI-P5x cells, without rucaparib) 89.5% | viability ([11]; at 0.00122 µM, OCI-P5x cells, with rucaparib 20 µM, 100% = cells with rucaparib alone) 90% | viability ([11]; at 0.00122 µM, OCI-P5x cells, without rucaparib) 99.6% | viability ([11]; at 0.0195 µM, OCI-P5x cells, with rucaparib 20 µM, 100% = cells with rucaparib alone) 97.8% | viability ([11]; at 0.0781 µM, OCI-C5x cells, with rucaparib 10 µM, 100% = cells with rucaparib alone) 95.5% | viability ([11]; at 0.0781 µM, OCI-P5x cells, with rucaparib 20 µM, 100% = cells with rucaparib alone) 95.2% | viability ([11]; at 0.313 µM, OCI-C5x cells, with rucaparib 10 µM, 100% = cells with rucaparib alone) 91.3% | viability ([11]; at 1.25 µM, OCI-C5x cells, with rucaparib 10 µM, 100% = cells with rucaparib alone) 88.1% | viability ([11]; at 1.25 µM, OCI-P5x cells, with rucaparib 20 µM, 100% = cells with rucaparib alone) 93.8% | viability ([11]; at 1.25 µM, OCI-P5x cells, without rucaparib) 93.3% | viability ([11]; at 5 µM, OCI-C5x cells, with rucaparib 10 µM, 100% = cells with rucaparib alone) 65.2% | viability ([11]; at 5 µM, OCI-C5x cells, without rucaparib) 60.5% | viability ([11]; at 5 µM, OCI-P5x cells, with rucaparib 20 µM, 100% = cells with rucaparib alone) 92.6% | viability ([11]; at 5 µM, OCI-P5x cells, without rucaparib) 75.8%
inactive: remaining activity [1] 108% | outcome [2] | outcome [3] | outcome [5] | outcome [6] | outcome [7] | fold change [8, 17] 0.863 and 0.894 | plate-normalised HSF1 focus index [9] 1.11 | z-score [10, 21] -0.208 | viability ([11]; at 0.000305 µM, OCI-C5x cells, with rucaparib 10 µM, 100% = cells with rucaparib alone) 113% | viability ([11]; at 0.000305 µM, OCI-C5x cells, without rucaparib) 105% | viability ([11]; at 0.00122 µM, OCI-C5x cells, with rucaparib 10 µM, 100% = cells with rucaparib alone) 106% | viability ([11]; at 0.00122 µM, OCI-C5x cells, without rucaparib) 118% | viability ([11]; at 0.00488 µM, OCI-C5x cells, with rucaparib 10 µM, 100% = cells with rucaparib alone) 112% | viability ([11]; at 0.00488 µM, OCI-C5x cells, without rucaparib) 120% | viability ([11]; at 0.00488 µM, OCI-P5x cells, with rucaparib 20 µM, 100% = cells with rucaparib alone) 101% | viability ([11]; at 0.00488 µM, OCI-P5x cells, without rucaparib) 100% | viability ([11]; at 0.0195 µM, OCI-C5x cells, with rucaparib 10 µM, 100% = cells with rucaparib alone) 118% | viability ([11]; at 0.0195 µM, OCI-C5x cells, without rucaparib) 115% | viability ([11]; at 0.0195 µM, OCI-P5x cells, without rucaparib) 103% | viability ([11]; at 0.0781 µM, OCI-C5x cells, without rucaparib) 112% | viability ([11]; at 0.0781 µM, OCI-P5x cells, without rucaparib) 103% | viability ([11]; at 0.313 µM, OCI-C5x cells, without rucaparib) 116% | viability ([11]; at 0.313 µM, OCI-P5x cells, with rucaparib 20 µM, 100% = cells with rucaparib alone) 102% | viability ([11]; at 0.313 µM, OCI-P5x cells, without rucaparib) 102% | viability ([11]; at 1.25 µM, OCI-C5x cells, without rucaparib) 105% | z-score [12] 0.065
2990 and 4050: cell count [8, 19]
1.9: SSMD [9]
6900: cell count [9]
0.684 and 1.96: fold change [8, 18]
3460 and 4530: cell count [8, 20]

NC(=O)c1ccc2[nH]ccc2c1
10000 and 9740: cell count [8, 20]
inactive: parasite load remaining [13] 32.8% | remaining activity [1] 89.5% | outcome [2] | outcome [14] | outcome [3] | outcome [5] | outcome [6] | outcome [15] | fold change [8, 17] 1.06 and 0.993 | z-score [12] 1.08 and 0.045
70.2%: viability [13]
0.967 and 0.869: fold change [8, 18]
10600 and 9670: cell count [8, 19]

CCCCC[C@H](O)/C=C/[C@H]1[C@H](O)CC(=O)[C@@H]1C/C=C\CCCC(=O)O
99.5%: viability [13]
-0.895: z-score [10, 22]
inactive: parasite load remaining [13] 43.5% | remaining activity [1] 127% | outcome [2] | outcome [14] | outcome [3] | outcome [4] | outcome [16] | z-score [10, 21] 0.0898 | z-score [12] -0.165 and 0.63

— PubChem BioAssay
